# The source made the active and inactive calls.
# Legend:
# [1] = test system: Plasmodium falciparum Sir2 (PF13_0152, Sir2A); assay: pfSir2 binders on small-molecule microarrays, primary screen, biochemical, small-molecule microarray, 635 nm fluorescence (AID 1098); details: small-molecule microarray binding, fluorescence 635 nm; higher = more signal;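 also: score merges spot fluorescence intensity with its signal-to-noise ratio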
# [2] = small-molecule microarray binders of probe aDKK1, primary screen, biochemical, biotinylated probe, 635/667 nm fluorescence (AID 1099); details: higher = more signal;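 also: score merges 667nm spot fluorescence with signal to noise across triplicate slides; reference of the scale not given here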
# [3] = small-molecule microarray binders of probe aCHRDL2, primary screen, biochemical, biotinylated probe, 635/667 nm fluorescence (AID 1100); details: higher = more signal
# [4] = splicing luciferase reporter signal modulators, primary screen, spliceosome inhibition project, cell-based, HEK293, splice +/- reporter (AID 1101); details: luminescence, 24 h, higher = more signal, called active from +8 up or from −8 down;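 also: HEK293 cells carrying a splicing-competent luciferase reporter gene; test concentration not given here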
# [5] = biological target: Fibroblast growth factor 10 (Homo sapiens) (UniProt O15520); assay: FGF10 binders on small-molecule microarrays, primary screen, biochemical, small-molecule microarray, 635 nm fluorescence (AID 1102); details: FGF10 binding, fluorescence 635 nm, higher = more signal
# Fibroblast growth factor 10 (Homo sapiens), sequence (O15520 whole entry, looked up): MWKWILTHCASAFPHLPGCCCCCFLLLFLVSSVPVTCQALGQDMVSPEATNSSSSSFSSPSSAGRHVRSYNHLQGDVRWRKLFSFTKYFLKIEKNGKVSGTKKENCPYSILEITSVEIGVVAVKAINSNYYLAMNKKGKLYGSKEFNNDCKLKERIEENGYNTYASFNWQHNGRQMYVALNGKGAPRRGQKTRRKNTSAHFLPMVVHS
# [6] = test system: glycogen synthase kinase-3 (GSK3A per assay name; protocol says GSK3B); assay: GSK3 binders on small-molecule microarrays, primary screen, biochemical, small-molecule microarray, 635 nm fluorescence, GSK3A (AID 1103); details: small-molecule microarray binding, fluorescence 635 nm; higher = more signal; also: the record names both GSK3A and GSK3B
# [7] = biological target: Epidermal growth factor receptor (Homo sapiens) (UniProt P00533); assay: EGFR binders on small-molecule microarrays, primary screen, biochemical, small-molecule microarray, 635 nm fluorescence (AID 1104); details: EGFR binding, higher = more signal;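 also: score merges 667 nm emission intensity with spot signal to noise over triplicate slides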
# Epidermal growth factor receptor (Homo sapiens), sequence (P00533 whole entry, looked up): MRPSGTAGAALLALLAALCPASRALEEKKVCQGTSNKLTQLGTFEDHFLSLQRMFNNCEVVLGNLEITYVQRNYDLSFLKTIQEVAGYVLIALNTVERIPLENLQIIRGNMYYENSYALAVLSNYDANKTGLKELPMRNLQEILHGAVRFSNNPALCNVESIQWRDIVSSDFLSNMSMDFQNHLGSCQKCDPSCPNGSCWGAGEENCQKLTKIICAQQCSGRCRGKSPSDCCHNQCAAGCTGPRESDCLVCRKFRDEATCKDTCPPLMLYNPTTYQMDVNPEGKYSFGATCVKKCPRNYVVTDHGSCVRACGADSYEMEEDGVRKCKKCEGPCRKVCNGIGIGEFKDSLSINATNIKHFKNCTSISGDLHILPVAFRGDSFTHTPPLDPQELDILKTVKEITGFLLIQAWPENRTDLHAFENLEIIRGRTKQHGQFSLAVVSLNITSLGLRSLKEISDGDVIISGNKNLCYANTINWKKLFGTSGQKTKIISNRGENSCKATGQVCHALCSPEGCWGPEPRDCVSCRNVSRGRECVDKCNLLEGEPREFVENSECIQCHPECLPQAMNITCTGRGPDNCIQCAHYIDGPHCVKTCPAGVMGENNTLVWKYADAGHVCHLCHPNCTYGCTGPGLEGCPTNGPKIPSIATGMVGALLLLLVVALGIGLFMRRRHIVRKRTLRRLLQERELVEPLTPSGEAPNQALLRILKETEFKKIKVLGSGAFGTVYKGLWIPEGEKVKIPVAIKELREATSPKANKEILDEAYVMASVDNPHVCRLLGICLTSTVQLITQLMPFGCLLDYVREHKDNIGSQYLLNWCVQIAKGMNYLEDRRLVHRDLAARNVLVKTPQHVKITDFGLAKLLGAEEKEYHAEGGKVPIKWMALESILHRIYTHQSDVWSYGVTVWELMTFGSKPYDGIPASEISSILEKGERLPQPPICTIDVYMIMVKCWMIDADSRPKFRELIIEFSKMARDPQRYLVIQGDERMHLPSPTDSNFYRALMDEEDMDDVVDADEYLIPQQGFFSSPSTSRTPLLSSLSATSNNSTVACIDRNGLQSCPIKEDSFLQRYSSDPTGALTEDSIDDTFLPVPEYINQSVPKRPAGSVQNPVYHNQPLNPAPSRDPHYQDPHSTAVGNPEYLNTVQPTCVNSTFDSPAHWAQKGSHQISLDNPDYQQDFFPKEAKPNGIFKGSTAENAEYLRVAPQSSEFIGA
# [8] = biological target: Follistatin-related protein 3 (Homo sapiens) (UniProt O95633); assay: FSTL3 binders on small-molecule microarrays, primary screen, biochemical, small-molecule microarray, 635 nm fluorescence (AID 1105); details: FSTL3 binding, higher = more signal;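 also: score merges emission near 667 nm and signal to noise per printed spot across three slides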
# Follistatin-related protein 3 (Homo sapiens), sequence (O95633 whole entry, looked up): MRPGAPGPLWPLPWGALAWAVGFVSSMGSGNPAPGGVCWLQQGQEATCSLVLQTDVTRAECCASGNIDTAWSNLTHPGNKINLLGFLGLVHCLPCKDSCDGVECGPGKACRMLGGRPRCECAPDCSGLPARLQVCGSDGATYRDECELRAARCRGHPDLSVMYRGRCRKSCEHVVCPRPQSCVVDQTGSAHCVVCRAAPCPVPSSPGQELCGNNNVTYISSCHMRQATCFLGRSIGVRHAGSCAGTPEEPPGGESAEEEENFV
# [9] = biological target: Dickkopf-related protein 1 (Homo sapiens) (UniProt O94907); assay: DKK1 binders on small-molecule microarrays, primary screen, biochemical, small-molecule microarray, 635 nm fluorescence scan (AID 1106); details: DKK1 binding, higher = more signal;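 also: score merges emission near 667 nm with signal to noise over three replicate slides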
# Dickkopf-related protein 1 (Homo sapiens), sequence (O94907 whole entry, looked up): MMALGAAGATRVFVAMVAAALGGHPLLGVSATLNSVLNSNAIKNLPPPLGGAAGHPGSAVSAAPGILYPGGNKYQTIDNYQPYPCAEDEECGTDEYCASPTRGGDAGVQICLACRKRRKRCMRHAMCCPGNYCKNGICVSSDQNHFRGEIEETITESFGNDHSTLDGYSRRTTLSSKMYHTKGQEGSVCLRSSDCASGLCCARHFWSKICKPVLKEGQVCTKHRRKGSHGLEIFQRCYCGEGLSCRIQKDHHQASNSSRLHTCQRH
# [10] = test system: Inhibin beta A chain (activin A); assay: INHBA (activin A) binders on microarrays, primary screen, biochemical, small-molecule microarray, 635 nm fluorescence scan (AID 1107); details: small-molecule microarray binding, higher = more signal;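 also: mouse activin A protein probed at 4.33 µg/mL on printed slides; score merges bound-protein fluorescence near 667 nm with spot signal-to-noise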
Compound,composite z-score [1],composite z-score [2],composite z-score [3],z-score [4],composite z-score [5],composite z-score [6],composite z-score [7],composite z-score [8],composite z-score [9],composite z-score [10]
COC(=O)[C@@]1(Cc2ccccc2)[C@H]2c3cc(C(=O)N4CCCC4)n(CC4CC4)c3C[C@H]2CN1C(=O)c1ccccc1,1.23,1.48,1.16,-2.08 (inactive),0.596,1.29,0.436,1.17,-0.23,1.16
O=C1NC(=O)C2C1C=CC(C(O)Cc1ccccc1)N2Nc1ccc(Cl)cc1Cl (stereo not given),1.2,0.931,1.09,1.8 (inactive),0.175,-0.0984,-0.854,0.236,-1.18,1.07
COc1cc2c(cc1OC)CN(C(=O)[C@H]1[C@@H]3C(=O)O[C@@H](c4ccccc4)[C@@H](c4ccccc4)N3[C@@H](c3ccc(O)cc3)[C@]13C(=O)Nc1ccc(C#CC4=CCCCC4)cc13)CC2,1.32,0.817,0.785,-0.58 (inactive),1.14,1.29,0.405,1.43,0.779,-0.301
CC(C)(C)OC(=O)CC[C@]1(C(=O)O)N=C(c2ccc(OCCCO)cc2)O[C@H]1c1ccccc1N=[N+]=[N-],1.34,1.75,1.11,0.115 (inactive),0.443,0.581,-0.143,0.4,0.0608,0.977
C=CC[C@@]1(C(=O)NCc2ccccc2)N=C(c2ccc(OCCCO)cc2)O[C@@H]1c1ccccc1N=[N+]=[N-],0.888,0.925,1.02,-1.35 (inactive),1.22,-0.119,-0.104,0.751,-0.295,0.817
COc1ccc(C(=O)Nc2ccc(CN3C(=O)[C@@]4(O[C@@H](CCO)[C@H]([Si](C)(C)c5ccc(OC)cc5)[C@H]4C)c4ccccc43)cc2)cc1,1.32,0.381,0.47,-3.19 (inactive),0.793,1.1,0.65,1.45,1.04,1.39
CN(C)CCCCCCNC(=O)[C@@H]1C[C@@H]2C(=O)N[C@@H](CCCCN)C(=O)N2[C@@H]1c1cccc(OCCO)c1,1.96,2.69,1.65,-1.56 (inactive),1.59,1.47,1.11,1.66,2.13,1.55
CCOC(=O)[C@H]1C/C=C/C[C@H](C(=O)OCC)C(=O)O[C@H]2[C@@H](OC)O[C@H](CO)[C@@H](OC(=O)Nc3cccc(F)c3)[C@@H]2OC1=O,1.39,-0.438,-0.174,0.68 (inactive),0.687,0.327,-0.226,-0.0088,0.254,0.519
CC(C)c1ccc(NN2C(C(O)c3cc(C(F)(F)F)cc(C(F)(F)F)c3)C=CC3C(=O)N(c4ccccc4)C(=O)C32)cc1 (stereo not given),0.91,0.74,0.8,-0.753 (inactive),-0.329,0.543,-0.911,-0.486,-0.551,0.655
Cc1ccc(S[C@]2(C(=O)NC(C)C)CC(=O)N(Cc3ccccc3Cl)[C@@H]2c2ccc(CO)cc2I)cc1,1,0.0056,1.07,0.0132 (inactive),-1.05,-0.26,-1.51,-0.674,-1.39,0.762
COCCCNC(=O)C1N=C(c2ccc(OCCCO)cc2)N(c2ccccc2)O1 (stereo not given),0.87,0.0045,0.203,-0.27 (inactive),1.3,0.781,0.241,0.784,0.383,-0.6
C=C(CCCC)C(=O)CC[C@H](OC(C)=O)c1cccc(OCCO)c1,0.707,-0.409,-0.193,1.01 (inactive),-0.633,-0.654,-0.961,-0.794,-0.759,-0.162
CC(C)C[C@@H]1NC(=O)[C@H]2C[C@@H](C(=O)NCCCCCCN(C)C)[C@@H](c3ccc(O)cc3)N2C1=O,1.44,0.158,-0.0008,0.561 (inactive),1.2,1.32,0.653,1.13,1.4,1.12
COC(=O)[C@@]1(Cc2ccc(OC)cc2)[C@H]2c3cc(C(=O)N(C)C)n(CCN4CNCC4=O)c3C[C@H]2CN1C(=O)c1ccccc1,0.44,-0.218,0.7,2.02 (inactive),-0.33,-0.638,0.259,-0.153,-0.812,0.712
O=C1OCCC=C[C@H]2OC34C=CCN(CCN5CCOCC5)C(=O)[C@H]3N(CCCCCCO)C(=O)[C@@H]4C12 (stereo not given in full),0.813,-0.5,-0.35,0.418 (inactive),-0.306,-0.225,-0.71,-0.351,-0.292,0.191
C=CCNC(=O)[C@@H]1[C@H]2C(=O)O[C@H](c3ccccc3)[C@H](c3ccccc3)N2[C@H](c2ccc(OCCO)cc2)[C@@]12C(=O)Nc1ccc(C#Cc3ccc(OC)cc3)cc12,1.28,0.707,0.792,-0.476 (inactive),0.939,1.29,0.641,1.25,1.07,0.746
COC(=O)[C@@]1(Cc2ccc(F)cc2)[C@H]2c3cc(C(=O)N(C)C)n(Cc4ccc(S(C)(=O)=O)cc4)c3C[C@H]2CN1C(=O)c1ccccc1,0.46,0.883,0.899,0.895 (inactive),1.35,0.0364,0.603,0.0567,-0.0071,0.95
O=C1c2ccccc2[C@@]2(Cc3ccccc3N(CC(F)(F)F)C2=O)[C@H](c2ccc(CO)cc2)N1Cc1ccccc1Cl,0.0888,-0.237,-0.524,-0.311 (inactive),0.466,0.612,0.509,0.725,0.558,0.531
O=C(NCC(F)(F)F)[C@@H]1c2ccccc2C(=O)N(C2CCCCC2)[C@H]1c1ccc(CO)cc1,1.56,0.121,0.528,0.283 (inactive),0.0573,-0.0294,-0.759,0.177,-0.783,-0.0906
[N-]=[N+]=NCc1ccccc1C[C@]1(C(=O)N2CCOCC2)N=C(c2ccc(OCCCO)cc2)O[C@H]1c1ccccc1N=[N+]=[N-],1,0.873,0.93,-0.928 (inactive),1.31,1.33,0.466,1.37,0.234,0.878
COC(=O)[C@@]1(Cc2ccc(F)cc2)[C@H]2c3cc(C(=O)N4CCCC4)n(Cc4cc(C)n(C)n4)c3C[C@H]2CN1C(=O)c1ccccc1,0.89,1.01,1.4,-3.14 (inactive),0.533,0.775,-0.144,-0.261,-0.449,1.28
C=CCN1C(=O)[C@]2(O[C@H](CCO)[C@@H]([Si](C)(C)c3ccc(OC)cc3)[C@@H]2C)c2cc(N3C(=O)c4cccc5cccc3c45)ccc21,1.18,0.0458,0.151,-2.45 (inactive),0.446,0.398,-0.0841,0.286,-0.255,0.552
CCCC[C@@H]1C[C@H]1[C@@H](NC(=O)c1ccco1)c1ccc(Cl)cc1,0.428,0.807,1.03,-0.659 (inactive),0.438,1.15,-0.0272,0.0636,0.461,0.89
CC(C)(C)OC(=O)CC[C@]12N=C(c3ccc(OCCCO)cc3)O[C@H]1c1ccccc1N(CCS(=O)(=O)c1ccccc1)C2=O,1.17,0.438,0.52,0.0112 (inactive),0.905,1.23,0.545,0.975,0.445,0.924
COc1cc2c(cc1O)C=[N+](Cc1cccc(OC(F)(F)F)c1)CC2,0.674,-0.084,0.39,-0.663 (inactive),-0.0931,-0.104,0.128,0.534,0.141,0.994
CO[C@H]1O[C@H](CO)[C@@H](OC(=O)Nc2ccc(Br)cc2)[C@H](OC(=O)c2cc3ccccc3[nH]2)[C@H]1OC(=O)c1cc2ccccc2[nH]1,1.23,0.165,0.24,-4.44 (inactive),1.19,1.28,0.408,0.579,0.0104,0.227
COc1ccc(CCNC(=O)[C@@H]2c3ccccc3C(=O)N(C3Cc4ccccc4C3)[C@H]2c2ccc(CO)cc2)cc1,0.613,-0.124,0.857,0.54 (inactive),0.0846,0.316,-0.19,0.0595,-0.337,0.832
CCCCc1cn(C[C@H](Cc2ccccc2)NC(=O)N[C@H](CO)CCc2oc(C(C)=O)c(C(=O)OC)c2C(=O)OC)nn1,0.595,-0.164,-0.22,-0.949 (inactive),1.04,1.02,0.717,1.4,0.485,-0.0075
